According to PubChem BioAssay (EPA / NIEHS):
Several values for one entry are separate records, joined by “and”; a condition that tells them apart may be missing. Equal values may be shown once. Results filed as inconclusive are left out. A structure can be active in one record and inactive in another. Activity calls are given as the source filed them. How the source made its calls, unless noted: active means hit-call score of the fitted dose curve at least 0.9, where 1 is the maximum; inactive means score below 0.9.

Assays:
[1] = biological target: human RAR-related Orphan Receptor gamma (RORg), RORC (gene 6097) (UniProt P51449); experiment: ATG_RORg_TRANS: Attagene TRANS-FACTORIAL HepG2 Assay for human RAR-related Orphan Receptor gamma (RORg) (AID 2283011; active means hit-call score of the fitted dose curve at least 0.9, where 1 is the maximum)
Sequence of human RAR-related Orphan Receptor gamma (RORg), RORC (gene 6097) (P51449 whole entry, looked up, the tested form may be a part): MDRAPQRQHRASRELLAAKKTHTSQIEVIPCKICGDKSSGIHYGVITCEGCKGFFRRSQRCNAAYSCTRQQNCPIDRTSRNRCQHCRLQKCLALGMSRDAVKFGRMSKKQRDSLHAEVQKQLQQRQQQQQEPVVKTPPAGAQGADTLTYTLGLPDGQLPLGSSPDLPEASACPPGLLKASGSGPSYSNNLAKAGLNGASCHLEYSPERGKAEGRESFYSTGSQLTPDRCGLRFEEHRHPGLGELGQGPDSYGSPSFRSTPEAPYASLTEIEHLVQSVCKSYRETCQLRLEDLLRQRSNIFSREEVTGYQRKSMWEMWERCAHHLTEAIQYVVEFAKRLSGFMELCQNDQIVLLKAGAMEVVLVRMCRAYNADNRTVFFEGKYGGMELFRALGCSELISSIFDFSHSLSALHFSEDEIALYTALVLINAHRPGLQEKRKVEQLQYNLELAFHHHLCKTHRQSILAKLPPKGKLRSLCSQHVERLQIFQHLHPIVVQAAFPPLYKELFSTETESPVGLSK
Outline: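 Readout: reporter transcript induction (RT-PCR, fluorescent primer extension, capillary electrophoresis) after 24 h compound exposure of transiently transfected HepG2 cells carrying a RORg-Gal4 chimera and GAL4-UAS reporters; DMSO served as baseline, with increasing signal fitted.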

[2] = biological target: Retinoic acid receptor RXR-alpha (Homo sapiens) (UniProt P19793); experiment: ATG_RXRa_TRANS: Attagene TRANS-FACTORIAL HepG2 Assay for human Retinoid X Receptor alpha (RXRa) (AID 2283012; active means hit-call score of the fitted dose curve at least 0.9, where 1 is the maximum)
Sequence of Retinoic acid receptor RXR-alpha (Homo sapiens) (P19793 whole entry, looked up, the tested form may be a part): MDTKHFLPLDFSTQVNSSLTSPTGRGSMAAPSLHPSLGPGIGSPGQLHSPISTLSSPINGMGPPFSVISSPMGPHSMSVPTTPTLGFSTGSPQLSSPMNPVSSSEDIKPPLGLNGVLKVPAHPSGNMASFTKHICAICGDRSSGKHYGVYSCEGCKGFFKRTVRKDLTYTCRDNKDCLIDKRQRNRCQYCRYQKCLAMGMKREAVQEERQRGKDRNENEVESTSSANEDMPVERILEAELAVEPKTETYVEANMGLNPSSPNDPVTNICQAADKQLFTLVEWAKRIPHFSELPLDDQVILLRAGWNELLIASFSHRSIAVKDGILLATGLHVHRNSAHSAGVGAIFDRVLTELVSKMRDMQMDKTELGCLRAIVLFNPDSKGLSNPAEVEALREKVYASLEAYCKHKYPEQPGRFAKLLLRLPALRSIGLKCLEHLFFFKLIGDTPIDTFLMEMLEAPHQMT
Outline: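 HepG2 cells transiently transfected with multiplexed GAL4-UAS reporter units and chimeric NR-GAL4 fusions, dosed 24 h. Reporter mRNA measured by RT-PCR, FAM labelling, HpaI digestion and capillary electrophoresis; gain-of-signal fitted relative to DMSO baseline.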

[3] = biological target: human Retinoid X Receptor beta (RXRb), RXRB (gene 6257) (UniProt P28702); experiment: ATG_RXRb_TRANS: Attagene TRANS-FACTORIAL HepG2 Assay for human Retinoid X Receptor beta (RXRb) (AID 2283013; active means hit-call score of the fitted dose curve at least 0.9, where 1 is the maximum)
Sequence of human Retinoid X Receptor beta (RXRb), RXRB (gene 6257) (P28702 whole entry, looked up, the tested form may be a part): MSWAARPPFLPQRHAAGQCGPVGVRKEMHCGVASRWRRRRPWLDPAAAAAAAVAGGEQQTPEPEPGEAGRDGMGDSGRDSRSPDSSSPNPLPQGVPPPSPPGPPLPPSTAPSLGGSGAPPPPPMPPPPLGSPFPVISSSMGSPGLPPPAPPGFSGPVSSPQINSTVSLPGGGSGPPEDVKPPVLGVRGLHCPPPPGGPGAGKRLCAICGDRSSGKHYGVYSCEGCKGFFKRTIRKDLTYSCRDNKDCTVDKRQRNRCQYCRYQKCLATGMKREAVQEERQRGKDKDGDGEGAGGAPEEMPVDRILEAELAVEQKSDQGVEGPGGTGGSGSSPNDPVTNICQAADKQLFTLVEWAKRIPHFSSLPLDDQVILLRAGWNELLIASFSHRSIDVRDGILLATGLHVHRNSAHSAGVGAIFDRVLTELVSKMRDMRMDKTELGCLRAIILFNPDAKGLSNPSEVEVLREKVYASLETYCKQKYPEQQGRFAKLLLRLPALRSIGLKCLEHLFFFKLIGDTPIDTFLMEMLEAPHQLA
Outline: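 HepG2 cells transiently transfected with multiplexed reporter units driven by GAL4-UAS and exogenous chimeric NR-Gal4 proteins; treated 24 h. Reporter mRNA measured by RT-PCR, 6-FAM labelling and capillary electrophoresis; gain-of-signal fitted versus DMSO baseline.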

[4] = biological target: human Thyroid Receptor alpha (THRa1), THRA (gene 7067) (UniProt P10827); experiment: ATG_THRa1_TRANS: Attagene TRANS-FACTORIAL HepG2 Assay for human Thyroid Receptor alpha (THRa1) (AID 2283014; active means hit-call score of the fitted dose curve at least 0.9, where 1 is the maximum)
Sequence of human Thyroid Receptor alpha (THRa1), THRA (gene 7067) (P10827 whole entry, looked up, the tested form may be a part): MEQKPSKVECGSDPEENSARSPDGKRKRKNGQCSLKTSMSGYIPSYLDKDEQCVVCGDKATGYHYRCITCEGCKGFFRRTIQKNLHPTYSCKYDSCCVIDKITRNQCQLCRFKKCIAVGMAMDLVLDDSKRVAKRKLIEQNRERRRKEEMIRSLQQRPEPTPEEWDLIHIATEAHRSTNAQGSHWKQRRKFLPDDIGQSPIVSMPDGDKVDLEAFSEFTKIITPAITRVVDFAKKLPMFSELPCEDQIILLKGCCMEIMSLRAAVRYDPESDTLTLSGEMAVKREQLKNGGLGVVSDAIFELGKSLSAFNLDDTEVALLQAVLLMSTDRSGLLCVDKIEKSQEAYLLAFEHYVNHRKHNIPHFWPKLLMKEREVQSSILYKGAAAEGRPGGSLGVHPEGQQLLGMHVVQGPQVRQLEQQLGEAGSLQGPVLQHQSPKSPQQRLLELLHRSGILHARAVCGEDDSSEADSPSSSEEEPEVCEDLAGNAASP
Outline: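 HepG2 cells transiently transfected with multiplexed GAL4-UAS reporter units for exogenous chimeric THRa1-Gal4; reporter mRNA measured 24 h after dosing by RT-PCR, 6-FAM labelling, HpaI digestion and capillary electrophoresis. Gain-of-signal fitted versus DMSO baseline.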

[5] = read-out: E-selectin (Homo sapiens) (UniProt P16581); experiment: BSK_3C_Eselectin: BioMAP Diversity Plus: 3C Assay for Eselectin Biomarker Activity (AID 2283015); details: primary human endothelial cells (HUVEC); actives raise or lower the signal
Outline: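 Primary human umbilical vein endothelial cells (3C system) were dosed with chemical and cell-surface E-selectin measured by ELISA 24 h later. Bidirectional curve fitting used DMSO as negative control and baseline.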

[6] = read-out: Interleukin-1 alpha (IL1a), IL1A (gene 3552); experiment: BSK_BE3C_IL1a: BioMAP Diversity Plus: BE3C Assay for Interleukin-1 alpha (IL1a) Biomarker Activity (AID 2283016); details: primary human bronchial epithelial cells; actives raise or lower the signal
Outline: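 Human primary bronchial epithelial cells (BE3C system) were dosed with compound and IL-1a measured by ELISA 24 h later. Activity was fitted bidirectionally against DMSO baseline; cytotoxicity was tracked in parallel cultures by SRB total-protein staining.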

[7] = read-out: Monocyte Chemoattractant Protein-1 (MCP1), CCL2 (gene 6347); experiment: BSK_3C_MCP1: BioMAP Diversity Plus: 3C Assay for Monocyte Chemoattractant Protein-1 (MCP1) Biomarker Activity (AID 2283017); details: primary human endothelial cells (HUVEC); actives raise or lower the signal
Outline: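 Primary human umbilical vein endothelial cells (3C system) were exposed to test chemical for 24 h, after which MCP-1 was quantified by ELISA. Activity was fitted bidirectionally against DMSO as negative control and baseline.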

[8] = read-out: Monocyte Chemoattractant Protein-1 (MCP1), CCL2 (gene 6347); experiment: BSK_4H_MCP1: BioMAP Diversity Plus: 4H Assay for Monocyte Chemoattractant Protein-1 (MCP1) Biomarker Activity (AID 2283018); details: primary human endothelial cells (HUVEC); actives raise or lower the signal
Outline: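 Human umbilical vein endothelial cells (4H system) dosed with chemical; MCP-1 measured by ELISA 24 h after dosing. Bidirectional curve fitting against DMSO negative control as baseline; parallel SRB total-protein staining tracks overt cytotoxicity.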

[9] = read-out: Human Leukocyte Antigen - DR isotype (HLADR), HLA-DRA (gene 3122); experiment: BSK_3C_HLADR: BioMAP Diversity Plus: 3C Assay for Human Leukocyte Antigen - DR isotype (HLADR) Biomarker Activity (AID 2283019); details: primary human endothelial cells (HUVEC); actives raise or lower the signal
Outline: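 Primary human umbilical vein endothelial cells (3C system) were dosed with compound and cell-surface HLA-DR was quantified by ELISA at 24 h. Activity was fitted bidirectionally against DMSO as negative control and baseline.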

[10] = read-out: Interleukin-8 (IL8), CXCL8 (gene 3576); experiment: BSK_3C_IL8: BioMAP Diversity Plus: 3C Assay for Interleukin-8 (IL8) Biomarker Activity (AID 2283020); details: primary human endothelial cells (HUVEC); actives raise or lower the signal
Outline: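 Primary human umbilical vein endothelial cells (3C system) were exposed to test chemical for 24 h, then IL-8 was quantified by ELISA. Responses were fitted bidirectionally against DMSO vehicle as baseline.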

[11] = read-out: Monokine induced gamma interferon (MIG), CXCL9 (gene 4283); experiment: BSK_3C_MIG: BioMAP Diversity Plus: 3C Assay for Monokine induced gamma interferon (MIG) Biomarker Activity (AID 2283021); details: primary human endothelial cells (HUVEC); actives raise or lower the signal;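 on AC50: MIG protein level measured by immunoassay in the treated endothelial cultures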
Outline: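 Primary human umbilical vein endothelial cells in the 3C system were exposed to chemical for 24 h, after which MIG was quantified by ELISA. Activity was fitted bidirectionally against DMSO as negative control and baseline.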

[12] = BSK_3C_SRB: Viability Assessment in the BioMAP Diversity Plus: 3C Assay (AID 2283023); details: primary human endothelial cells (HUVEC);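 further: fitted both ways against DMSO so a hit may be signal rise or drop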
Outline: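 Primary human umbilical vein endothelial cells in the 3C system were read 24 h after compound dosing. Total protein was stained with 0.1% sulforhodamine B after 10% TCA fixation and read at 560 nm, with bidirectional fitting against DMSO as baseline.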

[13] = read-out: Matrix Metallopeptidase 1 (MMP1), MMP1 (gene 4312); experiment: BSK_BE3C_MMP1: BioMAP Diversity Plus: BE3C Assay for Matrix Metallopeptidase 1 (MMP1) Biomarker Activity (AID 2283024); details: primary human bronchial epithelial cells; actives raise or lower the signal
Outline: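 Primary human bronchial epithelial cells were dosed with test chemicals, and MMP1 levels were measured by ELISA 24 h later. Data were fitted bidirectionally against DMSO as the negative control and activity baseline.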

[14] = BSK_3C_Vis: BioMAP Diversity Plus: 3C Assay for Morphology Visualization (AID 2283025); details: primary human endothelial cells (HUVEC);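 further: fitted both ways so gain or loss versus DMSO counts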
Outline: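 Human umbilical vein endothelial cells in the 3C system were imaged by light microscopy 24 h after chemical dosing to record cell morphology. Activity was fitted bidirectionally against DMSO as negative control and baseline; the endpoint serves as a background control.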

[15] = read-out: Pselectin, SELP (gene 6403); experiment: BSK_4H_Pselectin: BioMAP Diversity Plus: 4H Assay for Pselectin Biomarker Activity (AID 2283026); details: primary human endothelial cells (HUVEC); actives raise or lower the signal
Outline: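 Primary human umbilical vein endothelial cells were exposed to test chemical for 24 h, then cell-surface P-selectin was quantified by ELISA. Activity was fitted bidirectionally against DMSO as negative control and baseline.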

[16] = BSK_4H_SRB: Viability Assessment in the BioMAP Diversity Plus: 4H Assay (AID 2283027); details: primary human endothelial cells (HUVEC);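 further: cells exposed to compound for 24 h before staining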;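 on AC50: curves fitted both ways versus DMSO so AC50 may be loss or gain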
Outline: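 Absorbance at 560 nm of SRB-stained total protein served as the viability read-out in confluent primary human umbilical vein endothelium 24 h after chemical treatment. Curves were fitted bidirectionally against DMSO as negative control.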

[17] = BSK_BE3C_SRB: Viability Assessment in the BioMAP Diversity Plus: BE3C Assay (AID 2283028); details: primary human bronchial epithelial cells;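 on AC50: fitted both ways so AC50 may mark signal gain or loss versus DMSO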
Outline: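 Human primary bronchial epithelial cells were exposed to test chemicals for 24 h. Total protein in parallel cultures was then measured by staining with 0.1% sulforhodamine B after 10% TCA fixation, with absorbance read at 560 nm. Activity was fitted bidirectionally against DMSO.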

[18] = read-out: Thrombomodulin, THBD (gene 7056); experiment: BSK_3C_Thrombomodulin: BioMAP Diversity Plus: 3C Assay for Thrombomodulin Biomarker Activity (AID 2283029); details: primary human endothelial cells (HUVEC); actives raise or lower the signal
Outline: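 Primary human umbilical vein endothelial cells (3C system) were exposed to chemical for 24 h, then thrombomodulin levels were measured by ELISA. Activity was fitted bidirectionally against the DMSO negative control as baseline.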

[19] = read-out: Urokinase-type plasminogen activator receptor (uPAR), PLAUR (gene 5329); experiment: BSK_4H_uPAR: BioMAP Diversity Plus: 4H Assay for Urokinase-type plasminogen activator receptor (uPAR) Biomarker Activity (AID 2283030); details: primary human endothelial cells (HUVEC); actives raise or lower the signal
Outline: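 Primary human umbilical vein endothelial cells were exposed to chemical for 24 h before cell-surface uPAR was quantified by ELISA. Activity was fitted bidirectionally against the DMSO negative control baseline.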

[20] = biological target: human Vitamin D Receptor (VDR), VDR (gene 7421) (UniProt P11473); experiment: ATG_VDR_TRANS: Attagene TRANS-FACTORIAL HepG2 Assay for human Vitamin D Receptor (VDR) (AID 2283022; active means hit-call score of the fitted dose curve at least 0.9, where 1 is the maximum)
Sequence of human Vitamin D Receptor (VDR), VDR (gene 7421) (P11473 whole entry, looked up, the tested form may be a part): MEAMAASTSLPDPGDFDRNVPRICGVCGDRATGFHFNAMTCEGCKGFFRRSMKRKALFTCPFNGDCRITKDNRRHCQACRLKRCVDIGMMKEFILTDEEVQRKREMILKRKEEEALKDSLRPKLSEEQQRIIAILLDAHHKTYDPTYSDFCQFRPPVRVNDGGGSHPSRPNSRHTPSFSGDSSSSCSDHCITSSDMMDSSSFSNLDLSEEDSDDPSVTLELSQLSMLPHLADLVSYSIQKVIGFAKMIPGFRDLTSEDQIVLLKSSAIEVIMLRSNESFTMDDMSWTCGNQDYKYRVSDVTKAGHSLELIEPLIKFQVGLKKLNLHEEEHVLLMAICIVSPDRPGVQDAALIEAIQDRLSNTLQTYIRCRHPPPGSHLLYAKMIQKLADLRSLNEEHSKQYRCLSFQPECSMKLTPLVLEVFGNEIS
Outline: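 HepG2 cells were transiently transfected with multiple GAL4-UAS reporter units, so signal reflects exogenous chimeric receptor-Gal4 activity. After 24 h compound exposure, reporter mRNA was measured by RT-PCR, fluorescent labelling and capillary electrophoresis, fitted for gain of signal versus DMSO.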

Measured: AC50

Sequence of E-selectin (Homo sapiens) (P16581 whole entry, looked up): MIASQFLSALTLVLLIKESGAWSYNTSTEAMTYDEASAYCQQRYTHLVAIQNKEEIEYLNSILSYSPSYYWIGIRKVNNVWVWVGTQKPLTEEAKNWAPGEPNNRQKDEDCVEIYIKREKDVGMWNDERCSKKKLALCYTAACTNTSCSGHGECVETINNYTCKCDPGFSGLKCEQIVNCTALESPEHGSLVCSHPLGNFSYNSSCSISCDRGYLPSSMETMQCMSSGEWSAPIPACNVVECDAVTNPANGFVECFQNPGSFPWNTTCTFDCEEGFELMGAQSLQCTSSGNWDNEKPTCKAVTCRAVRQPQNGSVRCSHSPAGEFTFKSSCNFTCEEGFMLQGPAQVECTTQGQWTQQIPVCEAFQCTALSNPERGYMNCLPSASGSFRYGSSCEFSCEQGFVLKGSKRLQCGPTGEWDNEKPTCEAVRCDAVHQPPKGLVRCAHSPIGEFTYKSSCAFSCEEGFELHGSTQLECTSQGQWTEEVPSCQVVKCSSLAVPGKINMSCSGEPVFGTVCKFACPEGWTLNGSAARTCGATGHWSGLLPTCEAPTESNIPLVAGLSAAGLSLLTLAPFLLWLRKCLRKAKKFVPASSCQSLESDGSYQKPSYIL

CC(C)C1(C)N=C(c2nc3ccccc3cc2C(=O)O)NC1=O (stereo unspecified)
inactive: [1] | [2] | [3] | [4] | [5] | [6] | [7] | [8] | [9] | [10] | [11] | [12] | [13] | [14] | [15] | [16] | [17] | [18] | [19]

COc1nc(C)nc(NC(=O)NS(=O)(=O)c2ccccc2CCC(F)(F)F)n1
active: [9] 20 µM
inactive: [1] | [2] | [3] | [4] | [5] | [6] | [7] | [8] | [9] | [10] | [11] | [20] | [12] | [13] | [14] | [15] | [16] | [17] | [18] | [19]

CCCCOC(=O)c1ccccc1C(=O)OCCCC
active: [3] 64.6 µM and 65.2 µM and 68.9 µM | [4] 39.6 µM and 35.1 µM and 2.44 µM | [8] 26.4 µM | [12] 15.2 µM
inactive: [1] | [2] | [3] | [5] | [6] | [7] | [8] | [9] | [10] | [11] | [20] | [12] | [13] | [14] | [15] | [16] | [17] | [18] | [19]

CN(C)C(=S)SSC(=S)N(C)C
active: [5] 30.5 µM | [6] 9.3 µM | [7] 30.9 µM | [8] 24 µM | [9] 14.9 µM | [10] 31.7 µM | [11] 33.6 µM | [13] 14.2 µM | [14] 16.3 µM | [15] 14 µM | [16] 25.7 µM | [17] 8.39 µM | [19] 26.3 µM
inactive: [1] | [2] | [3] | [20] | [12] | [18]

COC(=O)C=C(C)OP(=O)(OC)OC
inactive: [1] | [2] | [3] | [4] | [5] | [6] | [7] | [8] | [9] | [10] | [11] | [12] | [13] | [14] | [15] | [16] | [17] | [18] | [19]
